# According to PubChem BioAssay (NCI):
# This is part of a sample that, as a whole, favours compounds with a hit. Of some 83,000 tested, about 20% had one in any assay.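 Note: values are percent growth. 100 is the growth of untreated cells, values between 100 and 0 indicate rising inhibition; between -100 and 0 indicates cell death.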 The source made the active and inactive calls. How the source made its calls: active means growth percent below 10; inactive means the rest.
# System: UACC-62 melanoma
# Experiment: NCI-60 one-dose screen, 48 h (100 = growth as untreated, 0 = no growth, -100 = all killed)
# Details: 10 µM unless noted
row,SMILES,growth
1,CC(C)(C)c1[nH]nc2c1C(c1cc3ccccc3[nH]c1=O)Nc1cc(C(=O)OCc3ccccc3)ccc1N2 (stereo unspecified),49.1% (inactive)
2,COc1ccc2nc(-c3c(-c4ccccc4)nc4ncccn34)[nH]c2c1,95.3% (inactive)
3,O=C1NC(=Nc2ccc(S(=O)(=O)Nc3nccs3)cc2)S/C1=C\c1coc2ccccc2c1=O,99.5% (inactive)
4,CC(C)=CCC[C@](C)(O)[C@H]1CC[C@]2(C)[C@@H]1CC[C@@H]1[C@@]3(C)C/C(=C/c4ccc(Br)cc4)C(=O)C(C)(C)[C@@H]3CC[C@]12C,78.6% (inactive)
5,O=c1c2sc3ncc(Br)cc3c2ncn1-c1cccc(Cl)c1,80.3% (inactive)
6,CCc1ccc(-c2ccc(Nc3ccccc3)nn2)cc1S(N)(=O)=O,81.1% (inactive)
7,COc1ccc(-c2nc3ccccn3c2-c2nc3ccc(Cl)cc3[nH]2)cc1,86.3% (inactive)
8,Cn1cc(-c2nc(-c3c[nH]c4ncccc34)cs2)c2ccccc21,84.6% (inactive)
9,COc1ccc2c(c1)C/C(=C\c1cc(-c3ccc4c(c3)OCO4)n[nH]1)C2=O,90.3% (inactive)
10,Nc1ccc(Br)cn1,97.3% (inactive)
11,Cc1nn(-c2ccc(Br)cc2)c2nc3[nH]c(=O)[nH]c(=O)c3nc12,102% (inactive)
12,Cn1cc(-c2csc(-c3cn(C(=O)OC(C)(C)C)c4ccccc34)n2)c2cccnc21,62.1% (inactive)
13,Cc1ccc(-c2nc([P+](c3ccccc3)(c3ccccc3)c3ccccc3)c(N3CCOCC3)o2)cc1,-29.4% (active)
14,c1ccc2[nH]c(-c3cc(-c4ccc5c(c4)OCO5)n[nH]3)nc2c1,49.7% (inactive)
15,Nc1c(C(=O)Nc2cccc(Br)c2)sc2nc3c(cc12)C(=O)CCC3,35.3% (inactive)
16,COc1cccc(NC(=O)c2sc3nc4c(cc3c2N)C(=O)CCC4)c1,34.5% (inactive)
17,C=C(C)[C@@H]1CC[C@]2(C)[C@H](CC=C3[C@@H]4CC(C)(C)CC[C@]4(C=O)CC[C@]32C)[C@@]1(C)CCCN,87.8% (inactive)

row,SMILES,growth
1,CC(C)(C)c1cc(-n2c(-c3ccc(Cl)cc3)nc3cc(C(=O)Nc4ccc(Cl)cc4)ccc32)n[nH]1,39% (inactive)
2,O=c1c(CNc2ccc(S(=O)(=O)Nc3nccs3)cc2)coc2ccccc12,97.9% (inactive)
3,COc1cc(-c2cc(-c3nc4ccc(F)cc4[nH]3)[nH]n2)cc(OC)c1OC,-25.4% (active)
4,O=C1C(Cl)=C(Nc2ccc(S(=O)(=O)c3ccc(NC4=C(Cl)C(=O)c5ccccc5C4=O)cc3)cc2)C(=O)c2ccccc21,12.5% (inactive)
5,Fc1ccc2nc(-c3cc(-c4ccc5c(c4)OCO5)n[nH]3)[nH]c2c1,53.7% (inactive)
6,O=c1c(CNc2ccc(S(=O)(=O)Nc3ncccn3)cc2)coc2ccccc12,89.8% (inactive)
7,COc1ccc(-c2cc(/C=C/C(=O)c3ccc(N)cc3)[nH]n2)cc1,24.7% (inactive)
8,COC(=O)[C@]12CC[C@@H](C(=O)/C=C/c3cccnc3)[C@@H]1[C@H]1CC[C@@H]3[C@@]4(C)C/C(=C/c5cccnc5)C(=O)C(C)(C)[C@@H]4CC[C@@]3(C)[C@]1(C)CC2,-67.9% (active)
9,NC1(N)C=CC2=C(C=C1)C1(N)C3=C(C=CC(N)(N)C=C3)N2C2(N)C3=C(C=CC(N)(N)C=C3)N1C1=C2C=CC(N)(N)C=C1,81.5% (inactive)
10,COc1ccc2c(c1)C/C(=C\c1cc(-c3cc(OC)c(OC)c(OC)c3)n[nH]1)C2=O,88.1% (inactive)
11,COc1ccc(NC(=O)c2ccc3c(c2)nc(-c2cc4ccccc4[nH]c2=O)n3-c2cc(C(C)(C)C)[nH]n2)cc1,85.6% (inactive)
12,COc1ccc2nc(-c3cc(-c4cc(OC)c(OC)c(OC)c4)n[nH]3)[nH]c2c1,-53.6% (active)
13,Nc1nc2c(c(=O)[nH]1)C(c1ccc3c(c1)OCO3)C=C(C(=O)O)N2 (stereo unspecified),116% (inactive)
14,COc1ccc(-c2cc(/C=C/C(=O)c3ccc(OC)c(OC)c3)[nH]n2)cc1,37.3% (inactive)
15,COc1cc2c(cc1OC)C(=O)/C(=C/c1cc(-c3ccc4c(c3)OCO4)n[nH]1)C2,25.8% (inactive)
16,COc1cc(-c2cc(-c3nc4ccccc4[nH]3)[nH]n2)cc(OC)c1OC,34.5% (inactive)

# System: LOX IMVI melanoma
# Experiment: as above
# Details: 10 µM unless noted
row,SMILES,growth
1,O=Cc1nc2ccccc2[nH]1,91.2% (inactive)
2,CC(C)(C)c1ccc(OCCCCCCCN2CCNCC2)cc1,-77.8% (active)
3,Nc1ccc(Cl)cn1,92.7% (inactive)
4,CCCCC(=O)OC1CCCCC1C (stereo unspecified),97.9% (inactive)
5,COc1ccc(/C=C/C(=O)NCCO)cc1,95.9% (inactive)

# System: SK-MEL-28 melanoma
# Experiment: as above
# Details: 10 µM unless noted
row,SMILES,growth
1,CC(C)(C)c1[nH]nc2c1C(c1cc3ccccc3[nH]c1=O)Nc1cc(C(=O)OCc3ccccc3)ccc1N2 (stereo unspecified),77.2% (inactive)
2,COc1ccc2nc(-c3c(-c4ccccc4)nc4ncccn34)[nH]c2c1,91.5% (inactive)
3,O=C1NC(=Nc2ccc(S(=O)(=O)Nc3nccs3)cc2)S/C1=C\c1coc2ccccc2c1=O,111% (inactive)
4,CC(C)=CCC[C@](C)(O)[C@H]1CC[C@]2(C)[C@@H]1CC[C@@H]1[C@@]3(C)C/C(=C/c4ccc(Br)cc4)C(=O)C(C)(C)[C@@H]3CC[C@]12C,100% (inactive)
5,O=c1c2sc3ncc(Br)cc3c2ncn1-c1cccc(Cl)c1,78% (inactive)
6,O=Cc1nc2ccccc2[nH]1,116% (inactive)
7,CCc1ccc(-c2ccc(Nc3ccccc3)nn2)cc1S(N)(=O)=O,87.7% (inactive)
8,COc1ccc(-c2nc3ccccn3c2-c2nc3ccc(Cl)cc3[nH]2)cc1,101% (inactive)
9,Cn1cc(-c2nc(-c3c[nH]c4ncccc34)cs2)c2ccccc21,105% (inactive)
10,COc1ccc2c(c1)C/C(=C\c1cc(-c3ccc4c(c3)OCO4)n[nH]1)C2=O,104% (inactive)
11,Nc1ccc(Br)cn1,107% (inactive)
12,Cc1nn(-c2ccc(Br)cc2)c2nc3[nH]c(=O)[nH]c(=O)c3nc12,91.2% (inactive)
13,Cn1cc(-c2csc(-c3cn(C(=O)OC(C)(C)C)c4ccccc34)n2)c2cccnc21,79.2% (inactive)
14,CC(C)(C)c1ccc(OCCCCCCCN2CCNCC2)cc1,53% (inactive)
15,Nc1ccc(Cl)cn1,110% (inactive)
16,Cc1ccc(-c2nc([P+](c3ccccc3)(c3ccccc3)c3ccccc3)c(N3CCOCC3)o2)cc1,29.9% (inactive)
17,c1ccc2[nH]c(-c3cc(-c4ccc5c(c4)OCO5)n[nH]3)nc2c1,71.3% (inactive)
18,Nc1c(C(=O)Nc2cccc(Br)c2)sc2nc3c(cc12)C(=O)CCC3,48.3% (inactive)
19,COc1cccc(NC(=O)c2sc3nc4c(cc3c2N)C(=O)CCC4)c1,62.9% (inactive)

row,SMILES,growth
1,C=C(C)[C@@H]1CC[C@]2(C)[C@H](CC=C3[C@@H]4CC(C)(C)CC[C@]4(C=O)CC[C@]32C)[C@@]1(C)CCCN,89.4% (inactive)
2,CC(C)(C)c1cc(-n2c(-c3ccc(Cl)cc3)nc3cc(C(=O)Nc4ccc(Cl)cc4)ccc32)n[nH]1,79.7% (inactive)
3,O=c1c(CNc2ccc(S(=O)(=O)Nc3nccs3)cc2)coc2ccccc12,121% (inactive)
4,COc1cc(-c2cc(-c3nc4ccc(F)cc4[nH]3)[nH]n2)cc(OC)c1OC,7.54% (active)
5,O=C1C(Cl)=C(Nc2ccc(S(=O)(=O)c3ccc(NC4=C(Cl)C(=O)c5ccccc5C4=O)cc3)cc2)C(=O)c2ccccc21,14.2% (inactive)
6,Fc1ccc2nc(-c3cc(-c4ccc5c(c4)OCO5)n[nH]3)[nH]c2c1,75.3% (inactive)
7,O=c1c(CNc2ccc(S(=O)(=O)Nc3ncccn3)cc2)coc2ccccc12,119% (inactive)
8,COc1ccc(-c2cc(/C=C/C(=O)c3ccc(N)cc3)[nH]n2)cc1,34.6% (inactive)
9,COC(=O)[C@]12CC[C@@H](C(=O)/C=C/c3cccnc3)[C@@H]1[C@H]1CC[C@@H]3[C@@]4(C)C/C(=C/c5cccnc5)C(=O)C(C)(C)[C@@H]4CC[C@@]3(C)[C@]1(C)CC2,-96.3% (active)
10,NC1(N)C=CC2=C(C=C1)C1(N)C3=C(C=CC(N)(N)C=C3)N2C2(N)C3=C(C=CC(N)(N)C=C3)N1C1=C2C=CC(N)(N)C=C1,99.1% (inactive)
11,CCCCC(=O)OC1CCCCC1C (stereo unspecified),98.4% (inactive)
12,COc1ccc(/C=C/C(=O)NCCO)cc1,104% (inactive)
13,COc1ccc2c(c1)C/C(=C\c1cc(-c3cc(OC)c(OC)c(OC)c3)n[nH]1)C2=O,99.3% (inactive)
14,COc1ccc(NC(=O)c2ccc3c(c2)nc(-c2cc4ccccc4[nH]c2=O)n3-c2cc(C(C)(C)C)[nH]n2)cc1,93.2% (inactive)
15,COc1ccc2nc(-c3cc(-c4cc(OC)c(OC)c(OC)c4)n[nH]3)[nH]c2c1,-17.6% (active)
16,Nc1nc2c(c(=O)[nH]1)C(c1ccc3c(c1)OCO3)C=C(C(=O)O)N2 (stereo unspecified),96.2% (inactive)
17,COc1ccc(-c2cc(/C=C/C(=O)c3ccc(OC)c(OC)c3)[nH]n2)cc1,53.9% (inactive)
18,COc1cc2c(cc1OC)C(=O)/C(=C/c1cc(-c3ccc4c(c3)OCO4)n[nH]1)C2,0.563% (active)
19,COc1cc(-c2cc(-c3nc4ccccc4[nH]3)[nH]n2)cc(OC)c1OC,61.8% (inactive)
